Laboratory results from PubChem BioAssay (NCATS).
Inconclusive results are not listed. The source made the active and inactive calls. Unless noted, calls come from the whole dose curve; as a rule, active = well fitted curve in the direction sought with a large enough effect; inconclusive = small, poorly fitted or top-dose-only effect, or another doubt; inactive = no such curve, though single readings can be large; an effect the other way counts as inactive or inconclusive.

Tests used:
[1] = target: Thioredoxin reductase 1, cytoplasmic (Rattus norvegicus) (UniProt O89049); test: qHTS Assay for Substrates of Mammalian Selenoprotein Thioredoxin Reductase 1 (TrxR1) (AID 488772);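 note: NADPH fluorescence in the first read after selenite addition and not the 8 min delta; series mostly up to about 57 µM; 0% is about no effect; a drop in NADPH fluorescence below the no-compound background marks a TrxR1 substrate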
Summary of the method: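 Quantitative HTS in Tris-HCl buffer at pH 7.5 with EDTA and Tween-20, using rat TrxR1, 400 uM NADPH and 400 uM selenite (final). A fall in initial NADPH fluorescence relative to background marked substrate behaviour.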

[2] = target: Thioredoxin reductase 1, cytoplasmic (Rattus norvegicus) (UniProt O89049); test: qHTS Assay for Inhibitors of Mammalian Selenoprotein Thioredoxin Reductase 1 (TrxR1) (AID 488773); details: Potency: inhibition; note: nearly all actives have a fitted effect of over 40% in size; note: potency is the fitted concentration of half-maximal effect
Summary of the method: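 Steps: enzyme (90 nM) plus NADPH (400 uM final), 5 min at ~22 deg C; compound added, 15 min; selenite (400 uM final) added; fluorescence followed for 8 min. Concentration-response curves derived from the normalized delta values.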

[3] = target: Flap endonuclease 1 (Homo sapiens) (UniProt P39748); test: qHTS Validation Assay for the Inhibitors of Human Flap endonuclease 1 (FEN1) (AID 488816); note: % is set by controls: 0 for no effect and ±100 for the full control effect
Summary of the method: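 Human FEN1 (10 nM) preincubated 15 min at room temperature with compounds, then flap DNA substrate added at 50 nM final. Fluorescence read at 0 and 15 min; concentration-response fitted with four-parameter Hill equation.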

[4] = target: M-phase phosphoprotein 8 (Homo sapiens) (UniProt Q99549); test: qHTS Validation Assay for Inhibitors for MPP8 Chromodomain Interactions with Methylated Histone Tails (AID 488949);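 note: AlphaScreen signal from MPP8 chromodomain bound to biotinylated H3K9me3 peptide; top concentration of the series differs between compounds; % is set by controls: 0 for no effect and ±100 for the full control effect; nearly all actives have a fitted effect of over 55% in size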
Summary of the method: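 Disruption of the preformed MPP8–trimethyl-H3K9 peptide complex (both 50 nM, 30 min, RT) is measured after 30 min compound exposure, using AlphaScreen proximity beads; aurintricarboxylic acid titration serves as plate control.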

[5] = target: Chromobox protein homolog 1 (Homo sapiens) (UniProt P83916); test: qHTS Validation Assay for Inhibitors of HP1-beta Chromodomain Interactions with Methylated Histone Tails (AID 488953);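 note: loss of AlphaScreen luminescence from HP1-beta binding biotinylated H3K9me3 peptide; series mostly up to about 110 µM; % is set by controls: 0 for no effect and ±100 for the full control effect; nearly all actives have a fitted effect of over 50% in size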
Summary of the method: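 Measured as loss of AlphaScreen luminescence from streptavidin donor and nickel acceptor beads (10 ug/mL final) bridging HP1-beta and biotin-H3(1-18)K9me3, each 50 nM. Compounds met the preassembled complex for 30 min at RT.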

[6] = target: Methanococcus maripaludis chaperonin (MmCpn) (UniProt Q6LX38); test: High-Throughput Screening for Modulators of Cytosolic Chaperonin Activity: MmCpn Primary Screen (AID 488978);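 note: 50 nM MmCpn enzyme hydrolysing 30 µM ATP at 37 °C; 0% is about no effect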
Summary of the method: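 Measures ATPase turnover of the M. maripaludis chaperonin (50 nM final) against 30 uM ATP over 10 min at 37C, with compound added 5 min beforehand at room temperature. ADP is quantified by HTRF immunodetection.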

[7] = target: Transient receptor potential cation channel subfamily V member 1 (Homo sapiens) (UniProt Q8NER1); test: HTS Assay for Compounds that Act as Enhancers of the Vanilloid Receptor 1 (AID 488979); note: 0% is about no effect
Summary of the method: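 TRPV1 cells loaded with Fluo-8 calcium dye; compound added and Ca2+ signal (ex 480/em 520 nm) followed 3 min, then capsaicin at EC20 added and read 2 more min to detect enhancement.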

[8] = target: Thyrotropin receptor (Homo sapiens) (UniProt P16473); test: qHTS Assay for Antagonists of the Thyroid Stimulating Hormone Receptor (AID 488980); note: series mostly up to about 58 µM; 0% is about no effect
Summary of the method: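 Cells expressing human TSHR (HEK293) are dispensed in HBSS/HEPES containing 70 uM RO 20-1724, compound is added, then TSH at EC80 (4 nM final). Antibody in lysis buffer follows, 30 minutes at room temperature before HTRF detection.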

[9] = target: D(1A) dopamine receptor (Homo sapiens) (UniProt P21728); test: HTS Assay for Allosteric Agonists of the Human D1 Dopamine Receptor: Primary Screen for Agonists (AID 488981); note: 0% is about no effect
Summary of the method: (§1)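 Tetracycline-induced HEK293 Trex D1 cells with forced coupling to calcium, loaded with no-wash calcium dye; kinetic fluorescence read 180 s after compound addition for agonism, then a further 180 s after an EC20 dopamine challenge for potentiation.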

[10] = target: D(1A) dopamine receptor (Homo sapiens) (UniProt P21728); test: HTS Assay for Allosteric Agonists of the Human D1 Dopamine Receptor: Primary Screen for Potentiators (AID 488982); note: 0% is about no effect
Summary of the method: as §1

[11] = target: D(1A) dopamine receptor (Homo sapiens) (UniProt P21728); test: HTS Assay for Allosteric Agonists of the Human D1 Dopamine Receptor: Primary Screen for Antagonists (AID 488983);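 note: calcium flux response to an EC80 dopamine challenge measured with no-wash dye; % is set by controls: 0 for no effect and ±100 for the full control effect; nearly all actives have a fitted effect of over 65% in size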
Summary of the method: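 Screening of inducible HEK293 T-REx D1 cells: compound first, EC80 dopamine 180 s later, each phase read kinetically for calcium over 180 s.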

[12] = target: ATP-dependent 6-phosphofructokinase (Trypanosoma brucei brucei) (UniProt O15648); test: qHTS Assay to Find Inhibitors of T. brucei phosphofructokinase: hit validation (AID 492961); note: series mostly up to about 51 µM; % is set by controls: 0 for no effect and ±100 for the full control effect
Summary of the method: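 Luminescence from ADP-Glo reports ADP generated as T. brucei PFK (1.25 nM) phosphorylates 0.5 mM fructose-6-phosphate using 0.1 mM ATP. Reactions ran 45 min at room temperature, pH 8.0.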

[13] = Validation screen for small molecules that induce genotoxicity in human embryonic kidney (HEK293T) cells expressing luciferase-tagged ELG1 (AID 493106); note: 0% is about no effect
Summary of the method: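 Reporter-gene quantitative HTS in HEK293T cells carrying luciferase-tagged ELG1, whose level climbs under genotoxic stress. Compound exposure lasts 16 hr at 37 °C before luciferase detection.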

[14] = target: Thyrotropin-releasing hormone receptor (Homo sapiens) (UniProt P34981); test: qHTS for Small Molecule Agonists and Allosteric Enhancers of Human TRH Receptor: Validation Screen for Agonists (AID 493127;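 active = calcium activation more than 3 SD above the typical response in the agonist read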;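 note: intracellular calcium rise by fluo-8 fluorescence before TRH EC20 addition; 0% is about no effect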); details: TRH receptor agonist cell assay; at 2 µM; stronger effect = higher value
Summary of the method: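 Gq-coupled calcium mobilization in TRHR cells after compound addition, monitored kinetically with fluo-8 dye on an FDSS reader.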

[15] = Nrf2 qHTS screen for inhibitors: Validation (AID 493153; active = well fitted inhibition curve with a large enough effect in the main read-out, with a control signal flat, not every such curve was filed as active); details: Potency: luciferase luminescence; viability change: measured here: cytotoxicity max response
Summary of the method: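 Dose-response validation uses reporter A549 cells with firefly luciferase under an antioxidant response element. Compounds stay on cells 18-24 h at 37°C, and luminescence indicates Nrf2-driven transcription.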

[16] = qHTS for Inhibitors of Cell Surface uPA Generation: Validation Assay (AID 493164);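 note: RAW 264.7 macrophage cells exposed to compound for 18 h; 0% is about no effect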
Summary of the method: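 RAW 264.7, 4000 cells/well, o/n plating; cpd 7-pt 1:5 dilution 2.45 nM–38.3 uM final; 18 h, 37 C/5% CO2; ATP-Lite, 5 s luminescence exposure.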

[17] = target: Galactokinase (Homo sapiens) (UniProt P51570); test: qHTS Validation Assay for Inhibitors of Human Galactokinase (GALK) (AID 493189); note: 0% is about no effect
Summary of the method: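 Compounds were pin-transferred into ATP buffer, then GALK-galactose mix was added (final 5 nM enzyme, 100 uM galactose, 35 uM ATP). After 1 h at room temperature, remaining ATP was measured luminescently.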

[18] = Validation screen for small molecules that induce DNA re-replication in SW480 colon adenocarcinoma cells (AID 504364); note: 0% is about no effect
Summary of the method: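 Cells are treated 48 hr with test compound, stained 40 min with Hoechst at 37 C, and scanned for nuclear fluorescence; compounds inducing re-replication increase nuclei with elevated intensity.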

[19] = target: Peptidyl-prolyl cis-trans isomerase NIMA-interacting 1 (Homo sapiens) (UniProt Q13526); test: qHTS Validation Assay to Find Inhibitors of Pin1 (AID 504536; active = well fitted inhibition curve with a large enough effect in the polarisation, with a control signal flat, not every such curve was filed as active; the % refers to the polarisation;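 note: 0% = full Pin1 enzyme wells and -100% = no-enzyme wells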)
Summary of the method: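 Fluorescence polarization competition: compounds (titration) displace HiFluor-488-labeled Pin1-1b peptide from Pin1 (0.3 uM final) in pH 7.5 HEPES buffer with DTT, 10 min at room temperature; %Activity normalized to no-enzyme wells, curves fitted.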

[20] = target: ATPase family AAA domain-containing protein 5 (Homo sapiens) (UniProt Q96QE3); test: Validation screen for small molecules that inhibit ELG1-dependent DNA repair in human embryonic kidney (HEK293T) cells expressing luciferase-tagged ELG1 (AID 493107);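 note: cells co-treated with the DNA-damaging agent 5-fluorouridine alongside compound; series mostly up to about 46 µM; % is set by controls: 0 for no effect and ±100 for the full control effect; inhibitors lower the ELG1-luciferase luminescence signal; nearly all actives have a fitted effect of over 70% in size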
Summary of the method: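 Quantitative HTS in HEK293T cells carrying luciferase-tagged ELG1, stimulated with 5-fluorouridine alongside compound for 16 hr. Loss of luciferase signal marks inhibition of ELG1 response.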

Thyrotropin receptor (Homo sapiens), sequence (P16473 whole entry, looked up): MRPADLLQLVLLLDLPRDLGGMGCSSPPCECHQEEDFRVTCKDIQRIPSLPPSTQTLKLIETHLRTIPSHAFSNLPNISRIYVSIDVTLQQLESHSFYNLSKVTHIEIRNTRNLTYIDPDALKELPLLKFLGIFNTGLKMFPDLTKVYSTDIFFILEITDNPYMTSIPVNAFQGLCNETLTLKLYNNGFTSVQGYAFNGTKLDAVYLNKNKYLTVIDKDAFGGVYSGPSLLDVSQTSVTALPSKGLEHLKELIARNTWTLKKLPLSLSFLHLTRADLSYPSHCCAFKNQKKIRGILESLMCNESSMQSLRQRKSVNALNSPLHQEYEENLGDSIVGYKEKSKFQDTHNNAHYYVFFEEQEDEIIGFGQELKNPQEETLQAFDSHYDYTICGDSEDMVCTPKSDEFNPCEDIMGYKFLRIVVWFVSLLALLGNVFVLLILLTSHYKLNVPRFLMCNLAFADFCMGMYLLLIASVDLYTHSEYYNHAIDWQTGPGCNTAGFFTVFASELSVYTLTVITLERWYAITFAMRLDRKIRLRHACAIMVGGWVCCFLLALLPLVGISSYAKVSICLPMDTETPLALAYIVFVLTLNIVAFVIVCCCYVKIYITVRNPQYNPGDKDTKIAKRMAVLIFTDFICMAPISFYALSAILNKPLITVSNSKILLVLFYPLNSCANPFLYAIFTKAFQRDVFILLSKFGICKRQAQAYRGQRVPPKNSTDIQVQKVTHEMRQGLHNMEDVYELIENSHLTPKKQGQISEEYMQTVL
M-phase phosphoprotein 8 (Homo sapiens), sequence (Q99549 whole entry, looked up): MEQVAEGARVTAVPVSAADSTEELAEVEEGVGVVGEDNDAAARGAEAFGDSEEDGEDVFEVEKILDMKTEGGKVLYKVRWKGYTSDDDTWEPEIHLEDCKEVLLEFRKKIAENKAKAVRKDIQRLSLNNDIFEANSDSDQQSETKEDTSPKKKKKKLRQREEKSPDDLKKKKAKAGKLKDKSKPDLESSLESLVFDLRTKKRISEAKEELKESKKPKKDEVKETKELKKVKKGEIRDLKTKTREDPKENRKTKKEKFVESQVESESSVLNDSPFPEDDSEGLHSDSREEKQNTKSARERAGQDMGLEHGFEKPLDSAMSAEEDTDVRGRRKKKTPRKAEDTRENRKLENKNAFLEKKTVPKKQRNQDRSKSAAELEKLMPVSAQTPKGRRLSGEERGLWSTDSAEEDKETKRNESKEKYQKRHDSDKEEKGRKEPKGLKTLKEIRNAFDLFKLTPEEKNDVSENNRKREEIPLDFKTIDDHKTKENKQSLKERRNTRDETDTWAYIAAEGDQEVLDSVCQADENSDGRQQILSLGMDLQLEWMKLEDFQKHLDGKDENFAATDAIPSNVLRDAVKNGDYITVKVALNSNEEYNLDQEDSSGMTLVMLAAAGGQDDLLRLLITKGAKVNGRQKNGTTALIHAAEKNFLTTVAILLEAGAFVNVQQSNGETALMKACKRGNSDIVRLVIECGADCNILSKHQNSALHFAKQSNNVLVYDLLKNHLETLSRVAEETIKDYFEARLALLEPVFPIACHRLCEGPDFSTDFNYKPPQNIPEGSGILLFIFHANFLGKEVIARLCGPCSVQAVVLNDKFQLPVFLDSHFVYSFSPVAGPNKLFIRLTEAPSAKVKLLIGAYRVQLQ
Thyrotropin-releasing hormone receptor (Homo sapiens), sequence (P34981 whole entry, looked up): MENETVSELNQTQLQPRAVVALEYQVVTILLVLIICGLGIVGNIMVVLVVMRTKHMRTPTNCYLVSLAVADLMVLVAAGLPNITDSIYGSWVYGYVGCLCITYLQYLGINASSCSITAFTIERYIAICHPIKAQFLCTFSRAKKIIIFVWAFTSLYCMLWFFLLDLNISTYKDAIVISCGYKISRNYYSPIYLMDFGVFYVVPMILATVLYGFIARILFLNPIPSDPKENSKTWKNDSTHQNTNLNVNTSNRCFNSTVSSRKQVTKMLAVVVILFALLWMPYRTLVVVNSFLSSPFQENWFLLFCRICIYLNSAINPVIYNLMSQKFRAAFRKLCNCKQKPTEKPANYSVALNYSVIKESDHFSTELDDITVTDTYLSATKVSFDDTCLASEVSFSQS
D(1A) dopamine receptor (Homo sapiens), sequence (P21728 whole entry, looked up): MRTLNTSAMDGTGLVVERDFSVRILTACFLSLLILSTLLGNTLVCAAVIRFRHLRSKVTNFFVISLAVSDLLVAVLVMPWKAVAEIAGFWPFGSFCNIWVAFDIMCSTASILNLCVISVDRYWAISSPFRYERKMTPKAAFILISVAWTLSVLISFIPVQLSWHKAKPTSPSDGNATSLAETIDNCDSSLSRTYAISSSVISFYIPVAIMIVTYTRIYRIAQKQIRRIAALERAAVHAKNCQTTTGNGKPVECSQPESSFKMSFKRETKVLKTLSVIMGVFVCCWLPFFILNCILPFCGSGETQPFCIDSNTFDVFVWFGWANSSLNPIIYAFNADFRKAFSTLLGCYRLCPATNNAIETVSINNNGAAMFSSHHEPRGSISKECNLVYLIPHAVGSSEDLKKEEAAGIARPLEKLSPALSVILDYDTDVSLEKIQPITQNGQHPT
Thioredoxin reductase 1, cytoplasmic (Rattus norvegicus), sequence (O89049 whole entry, looked up): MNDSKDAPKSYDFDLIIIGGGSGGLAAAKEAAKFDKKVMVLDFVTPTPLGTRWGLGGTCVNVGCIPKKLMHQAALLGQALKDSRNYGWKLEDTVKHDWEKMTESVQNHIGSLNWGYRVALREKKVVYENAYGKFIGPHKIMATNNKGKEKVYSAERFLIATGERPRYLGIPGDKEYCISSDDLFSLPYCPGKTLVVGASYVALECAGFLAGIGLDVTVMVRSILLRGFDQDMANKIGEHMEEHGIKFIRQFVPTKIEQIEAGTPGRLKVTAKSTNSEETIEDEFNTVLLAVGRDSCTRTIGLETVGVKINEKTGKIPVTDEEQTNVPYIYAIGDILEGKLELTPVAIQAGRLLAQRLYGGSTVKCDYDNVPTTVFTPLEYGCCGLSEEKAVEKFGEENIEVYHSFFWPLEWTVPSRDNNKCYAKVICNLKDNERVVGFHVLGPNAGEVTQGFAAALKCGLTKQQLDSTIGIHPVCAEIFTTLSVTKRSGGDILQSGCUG
Peptidyl-prolyl cis-trans isomerase NIMA-interacting 1 (Homo sapiens), sequence (Q13526 whole entry, looked up): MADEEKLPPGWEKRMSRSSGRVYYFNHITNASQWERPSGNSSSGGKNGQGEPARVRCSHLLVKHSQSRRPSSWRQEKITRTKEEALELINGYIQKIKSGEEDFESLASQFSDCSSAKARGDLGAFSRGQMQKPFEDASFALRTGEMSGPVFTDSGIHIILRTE
ATPase family AAA domain-containing protein 5 (Homo sapiens), sequence (Q96QE3 whole entry, looked up, the tested form may be a part): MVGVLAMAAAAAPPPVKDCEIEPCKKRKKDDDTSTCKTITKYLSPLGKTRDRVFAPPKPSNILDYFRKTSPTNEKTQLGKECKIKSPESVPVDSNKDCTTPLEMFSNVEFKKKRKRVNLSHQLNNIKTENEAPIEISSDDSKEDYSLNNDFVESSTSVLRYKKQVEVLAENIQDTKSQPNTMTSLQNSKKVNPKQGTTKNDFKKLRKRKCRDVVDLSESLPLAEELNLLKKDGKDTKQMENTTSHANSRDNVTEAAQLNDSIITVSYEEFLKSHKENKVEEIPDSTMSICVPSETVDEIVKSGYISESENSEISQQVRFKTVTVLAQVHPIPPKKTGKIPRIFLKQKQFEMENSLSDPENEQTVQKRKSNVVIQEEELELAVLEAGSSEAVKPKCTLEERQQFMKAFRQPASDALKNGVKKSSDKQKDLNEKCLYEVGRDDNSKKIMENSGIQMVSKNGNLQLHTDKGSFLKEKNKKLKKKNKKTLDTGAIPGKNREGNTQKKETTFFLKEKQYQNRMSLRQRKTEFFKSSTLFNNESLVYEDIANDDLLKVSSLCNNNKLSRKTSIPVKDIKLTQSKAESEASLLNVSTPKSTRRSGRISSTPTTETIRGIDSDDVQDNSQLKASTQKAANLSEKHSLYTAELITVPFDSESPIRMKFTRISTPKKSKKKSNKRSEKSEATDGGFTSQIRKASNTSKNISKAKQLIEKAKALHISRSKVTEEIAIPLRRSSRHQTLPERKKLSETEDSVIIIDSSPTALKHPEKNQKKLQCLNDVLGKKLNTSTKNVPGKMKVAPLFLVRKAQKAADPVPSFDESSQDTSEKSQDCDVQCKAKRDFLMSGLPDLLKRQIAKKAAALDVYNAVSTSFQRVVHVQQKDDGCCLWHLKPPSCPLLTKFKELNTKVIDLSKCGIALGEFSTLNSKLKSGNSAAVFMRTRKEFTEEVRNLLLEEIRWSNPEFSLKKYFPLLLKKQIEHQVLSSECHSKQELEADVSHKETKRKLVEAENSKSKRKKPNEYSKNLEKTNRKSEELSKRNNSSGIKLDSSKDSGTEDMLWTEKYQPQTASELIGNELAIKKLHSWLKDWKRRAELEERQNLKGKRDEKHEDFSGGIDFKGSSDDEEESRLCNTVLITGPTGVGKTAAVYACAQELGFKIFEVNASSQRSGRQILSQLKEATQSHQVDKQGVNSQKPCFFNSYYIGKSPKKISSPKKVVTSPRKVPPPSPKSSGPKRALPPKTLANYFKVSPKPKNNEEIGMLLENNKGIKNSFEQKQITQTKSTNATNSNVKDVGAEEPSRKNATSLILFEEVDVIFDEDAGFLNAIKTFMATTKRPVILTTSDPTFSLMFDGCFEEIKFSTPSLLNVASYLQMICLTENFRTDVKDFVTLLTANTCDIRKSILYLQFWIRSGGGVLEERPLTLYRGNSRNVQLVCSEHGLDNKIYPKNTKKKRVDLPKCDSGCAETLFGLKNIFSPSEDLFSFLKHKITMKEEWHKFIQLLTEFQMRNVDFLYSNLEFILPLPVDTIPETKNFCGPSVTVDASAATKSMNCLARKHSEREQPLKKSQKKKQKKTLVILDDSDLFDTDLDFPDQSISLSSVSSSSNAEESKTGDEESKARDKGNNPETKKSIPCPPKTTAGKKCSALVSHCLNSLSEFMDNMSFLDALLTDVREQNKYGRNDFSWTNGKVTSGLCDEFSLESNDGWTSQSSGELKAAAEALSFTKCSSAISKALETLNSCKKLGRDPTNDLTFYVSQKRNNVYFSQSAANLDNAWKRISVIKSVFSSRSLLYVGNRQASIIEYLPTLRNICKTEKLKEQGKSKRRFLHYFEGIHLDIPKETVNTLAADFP

CCCCNc1cc(C(=O)O)cc(S(N)(=O)=O)c1Oc1ccccc1
inactive: outcome [1] | Potency [2] | Potency [3] | Potency [4] | Potency [5] | outcome [6] | outcome [7] | outcome [8] | Potency [9] | Potency [10] | Potency [11] | outcome [12] | Potency [13] | activation [14] 1.31% | Potency [15] | outcome [16] | outcome [17] | outcome [18] | outcome [19]
10.1%: viability change [15]

Cn1cnc([N+](=O)[O-])c1Sc1ncnc2nc[nH]c12
active: Potency [2] 15 µM
inactive: outcome [1] | Potency [3] | Potency [4] | Potency [5] | outcome [7] | outcome [8] | Potency [9] | Potency [10] | Potency [11] | Potency [13] | Potency [20] | activation [14] 0.875% | Potency [15] | outcome [16] | outcome [17] | outcome [18] | outcome [19]
-10.4%: viability change [15]

N=c1nc(N2CCCCC2)cc(N)n1O
inactive: outcome [1] | Potency [2] | Potency [3] | Potency [4] | Potency [5] | outcome [7] | outcome [8] | Potency [9] | Potency [10] | Potency [11] | Potency [13] | Potency [20] | activation [14] 0% | Potency [15] | outcome [16] | outcome [17] | outcome [18] | outcome [19]
-11.3%: viability change [15]

Cc1cn[nH]c1
9.47%: viability change [15]
inactive: outcome [1] | Potency [2] | Potency [3] | Potency [4] | Potency [5] | outcome [6] | outcome [7] | outcome [8] | Potency [9] | Potency [10] | Potency [11] | outcome [12] | Potency [13] | Potency [20] | Potency [15] | outcome [16] | outcome [17] | outcome [18] | outcome [19]

O=C1CCc2cc(OCCCCc3nnnn3C3CCCCC3)ccc2N1
inactive: outcome [1] | Potency [2] | Potency [3] | Potency [4] | Potency [5] | outcome [6] | outcome [7] | outcome [8] | Potency [9] | Potency [10] | Potency [11] | Potency [13] | Potency [20] | activation [14] 3.38% | outcome [16] | outcome [17] | outcome [18] | outcome [19]

O=C1CCC(N2C(=O)c3ccccc3C2=O)C(=O)N1 (stereo not given)
inactive: outcome [1] | Potency [2] | Potency [3] | Potency [4] | Potency [5] | outcome [7] | outcome [8] | Potency [9] | Potency [10] | Potency [11] | Potency [13] | Potency [20] | activation [14] 0.188% | Potency [15] | outcome [16] | outcome [17] | outcome [18] | outcome [19]
-1.75%: viability change [15]

O=c1[nH]cnc2[nH]ncc12
5.19%: viability change [15]
inactive: outcome [1] | Potency [2] | Potency [3] | Potency [4] | Potency [5] | outcome [7] | Potency [9] | Potency [10] | Potency [11] | Potency [13] | Potency [20] | Potency [15] | outcome [16] | outcome [17] | outcome [18] | outcome [19]

CC(=O)Oc1ccccc1C(=O)O
inactive: outcome [1] | Potency [2] | Potency [3] | Potency [4] | Potency [5] | outcome [7] | outcome [8] | Potency [9] | Potency [10] | Potency [11] | outcome [12] | Potency [13] | Potency [20] | Potency [15] | outcome [16] | outcome [17] | outcome [18] | outcome [19]
-7.95%: viability change [15]

Cc1ccccc1C(OCCN(C)C)c1ccccc1 (stereo not given)
7.3%: viability change [15]
inactive: outcome [1] | Potency [2] | Potency [3] | Potency [4] | Potency [5] | outcome [7] | outcome [8] | Potency [9] | Potency [10] | Potency [11] | outcome [12] | Potency [13] | Potency [20] | activation [14] 0.625% | Potency [15] | outcome [16] | outcome [17] | outcome [18] | outcome [19]

O=NN(CCCl)C(=O)NCCCl
-0.612%: viability change [15]
inactive: outcome [1] | Potency [2] | Potency [3] | Potency [4] | Potency [5] | outcome [6] | outcome [7] | outcome [8] | Potency [9] | Potency [10] | Potency [11] | Potency [13] | Potency [20] | activation [14] 0.438% | Potency [15] | outcome [16] | outcome [17] | outcome [18] | outcome [19]

CCCC(CCC)C(=O)O
inactive: outcome [1] | Potency [2] | Potency [3] | Potency [4] | Potency [5] | outcome [7] | outcome [8] | Potency [9] | Potency [10] | Potency [11] | outcome [12] | Potency [13] | activation [14] 0.688% | Potency [15] | outcome [16] | outcome [17] | outcome [18] | outcome [19]
2.98%: viability change [15]

Nc1ccc(S(=O)(=O)Nc2ccnn2-c2ccccc2)cc1
-5.45%: viability change [15]
inactive: outcome [1] | Potency [2] | Potency [3] | Potency [4] | Potency [5] | outcome [7] | outcome [8] | Potency [9] | Potency [10] | Potency [11] | outcome [12] | Potency [13] | Potency [20] | activation [14] 1.12% | Potency [15] | outcome [16] | outcome [17] | outcome [18] | outcome [19]
